The list is not random: actives were taken first. Their share in the collection is about 2.8%.
GALC G270D act: A Novel Cell-Based Assay to Identify Small Molecules for B -Galactocerebrosidase. Potency, µM (doses to about 57.5 µM), most hits filed as activators. P54803. 0.1% of 45,000 active. 145M-Twi-hGALC-G270D cells (Twitcher mouse brain line with human GALC G270D), HMU-beta-Gal fluorescence, 48 h. AID 1159614, 2016; note: potency is the fitted concentration of half-maximal effect; 0% is about no effect; nearly all actives have a fitted effect of over 65% in size
Target sequence (P54803 whole entry G286D): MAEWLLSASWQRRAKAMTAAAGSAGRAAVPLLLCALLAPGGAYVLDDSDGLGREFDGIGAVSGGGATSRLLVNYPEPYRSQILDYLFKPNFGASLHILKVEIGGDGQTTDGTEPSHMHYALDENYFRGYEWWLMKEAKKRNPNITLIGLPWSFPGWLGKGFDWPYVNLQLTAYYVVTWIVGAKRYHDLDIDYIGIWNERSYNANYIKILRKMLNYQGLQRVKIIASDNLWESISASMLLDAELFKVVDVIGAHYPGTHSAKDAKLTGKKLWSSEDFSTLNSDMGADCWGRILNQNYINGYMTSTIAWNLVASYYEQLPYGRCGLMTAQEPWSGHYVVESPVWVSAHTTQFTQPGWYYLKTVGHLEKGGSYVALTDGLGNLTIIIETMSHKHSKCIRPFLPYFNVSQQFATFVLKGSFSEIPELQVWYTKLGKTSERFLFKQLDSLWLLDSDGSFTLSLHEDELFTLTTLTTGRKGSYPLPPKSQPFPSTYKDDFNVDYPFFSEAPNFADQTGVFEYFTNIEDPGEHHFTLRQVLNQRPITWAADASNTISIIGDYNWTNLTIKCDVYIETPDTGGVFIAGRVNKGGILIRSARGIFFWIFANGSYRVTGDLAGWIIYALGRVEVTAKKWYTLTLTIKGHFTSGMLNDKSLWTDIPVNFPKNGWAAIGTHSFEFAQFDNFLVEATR
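Brain-derived Twitcher mouse 145M-Twi cells stably expressing human GALC-G270D or wild-type GALC, treated live, then residual GALC activity read by fluorescence of HMU-b-Gal substrate (0.1 mM final) in citrate-phosphate buffer pH 5.2 with sodium taurocholate. Signal increase indicates enhancement.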
PMP22 txn prim: Cell-based coincidence reporter assay to measure PMP22 gene transcription in S16 Pmp22-F2sN cells - Primary screen. AID 1508649, 2021. S16 Pmp22-F2sN Schwann cells, FLuc/NLuc coincidence luminescence, 24 h. Potency, µM (series often up to 57.5 µM), for inactives: at the highest dose activity change, negative = inhibition, actives largely listed as inhibitors. 2% of 43,000 active; active = clear falling dose curves in both reporters; inconclusive = both reporters move, but less clearly or upward; inactive = either reporter flat; the % is the NLuc reporter signal; note: potency is the fitted concentration of half-maximal effect; % is set by controls: 0 for no effect and ±100 for the full control effect
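Luminescent read-out of sequential FLuc and NLuc signals from a reporter embedded in the Pmp22 3' UTR of S16 Schwann cells, taken after 24 h compound exposure at 37C; compounds reducing both signals score as inhibitors of expression.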
pS6 MEF inh: Acumen qHTS Assay for Inhibitors of the mTORC1 Signaling Pathway in MEF (Tsc2-/-, p53-/-) Cells: Sytravon; Potency, µM (highest dose often 38.3 µM), without a hit: top-dose activity change, negative = inhibition, hits mostly inhibitors; AID 493208, 2011; Tsc2-/- p53-/- MEF, phospho-rpS6 immunofluorescence/PI, 24 h; 0.78% of 44,000 active;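 note: potency is the fitted concentration of half-maximal effect; plate controls were DMSO for no effect and rapamycin for full effect; nearly all actives have a fitted effect of over 50% in size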
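Tsc2-/-, p53-/- MEFs (empty-vector stable line) in DMEM + 10% FBS were treated with compounds 24 h at 37 degree Celsius, fixed, and immunostained for phospho-rpS6 (Alexa-488) with propidium iodide counterstain. Laser-scanning cytometry gave % positive cells, normalized against 7.5 nM rapamycin and DMSO.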
S16 viability: Cell viability qHTS assay in S16 Pmp22-F2sN cells; Potency, µM (series often up to 57.5 µM), for the others: at the top dose activity change, negative = cytotoxicity, hits mostly cytotoxic; 0.48% of 43,000 active; S16 Pmp22-F2sN Schwann cells viability, CellTiter-Glo, 24 h; note: potency is the fitted concentration of half-maximal effect; % is set by controls: 0 for no effect and ±100 for the full control effect; nearly all actives have a fitted effect of over 65% in size
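Viability was measured by CellTiter-Glo luminescence (15 min, room temperature). This followed 24 h at 37 °C of compound exposure (23 nL pin transfer) in S16 Pmp22-F2sN Schwann cells, 500-1,000 per well.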
NLuc sat counter: Biochemical NLuc saturation counterscreen for small molecule modulators of PMP22 gene expression - Nano-Glo assay; shares compounds with PMP22 txn prim; Secreted NLuc enzyme (filtered S16 cell medium), Nano-Glo luminescence; Potency, µM (highest dose often 57.5 µM), for inactives: at the top dose activity change, negative = inhibition, hits mostly inhibitors; 4% of 690 active; AID 1508638, 2021; note: potency is the fitted concentration of half-maximal effect; % is set by controls: 0 for no effect and ±100 for the full control effect
NLuc Km counter: Biochemical coelenterazine-based NLuc counterscreen for small molecule modulators of PMP22 gene expression - Km assay | secreted NLuc enzyme, coelenterazine luminescence, Km conditions | 5% of 690 active | Potency, µM (doses to about 57.5 µM), for inactives: at the top dose activity change, negative = inhibition, usual class: inhibitors | shares compounds with PMP22 txn prim; note: potency is the fitted concentration of half-maximal effect; % is set by controls: 0 for no effect and ±100 for the full control effect
FLuc counter: Biochemical FLuc counterscreen for small molecule modulators of PMP22 gene expression; shares compounds with PMP22 txn prim; purified P. pyralis FLuc, luminescence, 10 min; Potency, µM (titrated, usually from 57.5 µM), for the others: at the top dose activity, negative = inhibition, usual class: inhibitors; 690 tested, under 10 active; note: % of control where 0% means no effect
S16 viab conf: Cell viability qHTS assay in S16 Pmp22-F2sN cells - Confirmatory screen | S16 Schwann cells viability, CellTiter-Glo ATP luminescence, 24 h | AID 1508641, 2021 | 7% of 690 active | Potency, µM (doses to about 57.5 µM), for the others: at the highest dose activity change, negative = viability loss, usual class: cytotoxic | shares compounds with PMP22 txn prim; note: potency is the fitted concentration of half-maximal effect; % is set by controls: 0 for no effect and ±100 for the full control effect
PMP22 txn cnf: Cell-based coincidence reporter assay to measure PMP22 gene transcription in S16 Pmp22-F2sN cells - Confirmatory screen | Potency, µM (highest dose often 57.5 µM), inactives show at the top dose activity change, negative = inhibition, hits mostly inhibitors | S16 Schwann cells Pmp22-F2sN, dual luciferase, 24 h | 22% of 690 active | AID 1508646, 2021 | shares compounds with PMP22 txn prim; active = clear falling dose curves in both reporters; inconclusive = both reporters move, but less clearly or upward; inactive = either reporter flat; the % is the FLuc reporter signal; note: potency is the fitted concentration of half-maximal effect
PMP22 prot conf: Cell-based HiBiT reporter assay to measure PMP22 protein expression in S16 Pmp22-HiBiT cells - Confirmatory screen | shares compounds with PMP22 txn prim | S16 Schwann cells Pmp22-HiBiT, luminescence, 48 h | Potency, µM (top dose mostly 27.9 µM), without a hit: at the top dose activity change, negative = inhibition, usual class: inhibitors | 95 tested, under 10 active
The depositor's hits bear a star; i = inactive; ? = inconclusive; . = no result shown. Unless noted, calls come from the whole dose curve; as a rule, active = well fitted curve in the direction sought with a large enough effect; inconclusive = small, poorly fitted or top-dose-only effect, or another doubt; inactive = no such curve, though single readings can be large; an effect the other way counts as inactive or inconclusive.

SMILES	GALC G270D act	PMP22 txn prim	pS6 MEF inh	S16 viability	NLuc sat counter	NLuc Km counter	FLuc counter	S16 viab conf	PMP22 txn cnf	others
COc1ccc(NCc2cc3cc4c(cc3n(CC(=O)Nc3cccc(F)c3)c2=O)OCO4)cc1	i	?	0.6%	5.5%	.	.	.	.	.
COCCNC(=O)c1cccc(Nc2nc3ccccc3n3nnnc23)c1	i	10.6µM*	0.0%	0.9%	-14.3%	?	0.9%	-17.5%	-30.1%
Cc1ccc(-c2c(C)n3c4c(=O)n(C)c(=O)n(C)c4nc3n2-c2cccc(O)c2)cc1	i	16µM*	-1.3%	7.5%	?	?	-4.7%	-6.4%	?
CCOC(=O)c1cc(NC(=O)c2ccccc2)c(=O)n2c1oc1ccc(Cl)cc12	i	?	-6.4%	?	-3.5%	3.3%	6.3%	10.0%	?
CCc1ccc(-n2c(-c3ccccc3)c(C)n3c4c(=O)n(C)c(=O)n(C)c4nc23)cc1	i	-4.6%	3.1%	4.6%	.	.	.	.	.
CC(=O)Nc1cccc(-c2nnc(SCC(=O)c3cc([N+](=O)[O-])ccc3Br)o2)c1	i	12.1µM*	?	?	10.9µM*	12.2µM*	?	8.5%	17.2µM*
COc1ccc(OC)c(CCNc2ncnc3onc(C)c23)c1	i	11.3µM*	?	-17.2%	-8.7%	-3.6%	?	-13.1%	-26.1%
Cc1ccccc1Cn1nnc2c(=O)[nH]c(C3CCN(C(=O)c4ccc(F)cc4)CC3)nc21	i	10.1µM*	1.1%	-14.3%	?	-11.3%	6.3%	-10.8%	-45.0%
CCOc1ccc(CC(=O)NC2CC(=O)N(c3cccc(F)c3)C2)cc1 (stereo not given)	i	0.6%	-3.1%	9.3%	.	.	.	.	.
CC(=O)c1ccc(NC(=O)CCc2c(C)nc3cc(-c4ccc(Cl)cc4)nn3c2C)cc1	i	-29.0%	-10.9%	-5.9%	.	.	.	.	.
Cc1ccccc1CCNCc1c(C(=O)O)c(C)n(Cc2c(F)cccc2Cl)c1C	i	-14.1%	-2.3%	-18.0%	.	.	.	.	.
Cc1ccc(S(=O)(=O)Nc2cc3c(cc2N2CCOCC2)n(C)c(=O)n3C)cc1	.	.	-17.5%	.	.	.	.	.	.
CCCS(=O)(=O)N1CC(=O)N(c2cccc(Cl)c2C)C(C)(C(=O)NC2CCCC2)C1 (stereo not given)	i	-10.5%	1.4%	12.1%	.	.	.	.	.
Cc1ccc2c(c1)c(=O)c1ccccc1n2CCCC(=O)Nc1ccc(C)c(F)c1	i	?	21.4%	?	.	.	.	.	.
CCCCS(=O)(=O)c1nc(-c2ccc(Br)cc2)cc(-c2ccccc2)c1C#N	i	6.78µM*	5.21µM*	?	-11.9%	3.3%	3.8%	-12.1%	9.27µM*	PMP22 prot conf=98.3%
CCC1CCc2nc3sc(C(=O)Nc4ccc(F)cc4F)c(N)c3cc2C1 (stereo not given)	i	-40.9%	?	3.8%	.	.	.	.	.
Cc1oc(-c2ccc(Cl)cc2)nc1CN1CCCC(C(=O)NCc2ccccc2)C1 (stereo not given)	i	17.9µM*	-1.1%	-28.9%	?	?	-5.9%	-23.6%	?
CC1CCc2c(cc(-c3ccccc3)n2-c2ccc(C(=O)NC(C)C)cc2)C1 (stereo not given)	i	13.4µM*	-14.2%	13.4%	-13.0%	-3.8%	-15.5%	6.5%	?
Cc1ccccc1NC(=O)Cn1c(=O)n(Cc2ccc3c(c2)OCO3)c(=O)c2ccc(C(=O)NC3CCCCC3)cc21	i	10.6µM*	4.3%	?	-3.3%	1.9%	7.4%	24.3µM*	14.5µM*
CCCCOc1ccc(C(C)NC(=O)c2cccc(Nc3nc4ccccc4n4nnnc34)c2)cc1 (stereo not given)	i	5.32µM*	1.6%	?	-7.8%	5.4%	-8.4%	27.3µM*	10.3µM*
COc1ccccc1CCNC(=O)C(=O)NCC(c1ccco1)S(=O)(=O)c1cccs1 (stereo not given)	i	-5.2%	-0.9%	-18.6%	.	.	.	.	.
CCC1CCc2nc3sc(C(=O)Nc4cccc(F)c4)c(N)c3cc2C1 (stereo not given)	i	?	?	-5.2%	.	.	.	.	.
Cc1ccc(C)c(NC(=O)Cn2c(=O)n(Cc3ccc4c(c3)OCO4)c(=O)c3ccc(C(=O)NC4CCCCC4)cc32)c1	i	4.01µM*	1.8%	11.3%	5.5%	5.5%	4.7%	-9.6%	18.3µM*	PMP22 prot conf=1.0%
Cc1cc(C)c(NC(=O)Cn2c(=O)n(Cc3ccc(C(=O)NCc4ccc5c(c4)OCO5)cc3)c(=O)c3ccccc32)c(C)c1	i	11.2µM*	5.21µM*	?	-5.9%	4.3%	1.9%	27.3µM*	8.85µM*
Cc1cc(Nc2ccccc2C)nc(-n2nc(C)cc2C)n1	i	?	-2.7%	?	.	.	.	.	.
CSc1nc2sc3c(c2c(=O)n1-c1ccc(C)cc1)CCCC3	i	14.1µM*	-0.8%	20.0%	4.85µM*	?	4.5%	6.1%	?

Compound activity from PubChem BioAssay.
